Structures can show the parent of a compound that is named as a salt.
Test system: Escherichia coli IAI1
Assay: fold change of Cadaverine concentration vs plate DMSO controls (fold change (ratio)); higher = more amine produced, active = hit call of the paper (significant change in both replicates, either direction)
Conditions: incubation time: 27 h, anaerobic, 37 °C;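 for the amine columns active = adjusted P below 0.05 in both replicates with a change the same way and a mean fold change under 0.8 or over 1.25; inactive = the rest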
Method in brief: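 Extracts of whole anaerobic mGAM cultures were analysed for amines by LC–triple-quadrupole MS with dynamic MRM and external calibration curves, with drift corrected within batch. Four gut strains were grown at 37 °C for 27 h in 80 µL wells with compounds at 20 µM final, sweeteners at 50 µM final. Each value expresses fold change over plate DMSO controls. The average of 2 biological replicates is shown.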

Fold change of Cadaverine concentration, inactive:
CC(=O)Oc1cccc2c1C(=O)c1c(OC(C)=O)cc(C(=O)O)cc1C2=O [Diacerein] (20 µM) 1.02
CC(C)(CO)[C@@H](O)C(=O)NCCCO [(D)-Panthenol] (20 µM) 1
CCc1cc(Cl)c(OC)c(C(=O)NC[C@@H]2CCCN2CC)c1O [(S,-) Eticlopride hydrochloride] (20 µM) 1.01
O=C1c2cccc(O)c2C(=O)c2c(O)cccc21 [Danthron] (20 µM) 1
CN(C)CCC(c1ccc(Br)cc1)c1ccccn1 (centres undefined) [Brompheniramine maleate] (20 µM) 1.2
NC[C@H]1O[C@H](O[C@H]2[C@H](O[C@@H]3O[C@H](CO)[C@@H](O)[C@H]3O)[C@@H](O)[C@H](N)C[C@@H]2N)[C@H](N)[C@@H](O)[C@@H]1O [Ribostamycin sulfate salt] (20 µM) 0.963
NS(=O)(=O)c1cc2c(cc1Cl)N=CNS2(=O)=O [Chlorothiazide] (20 µM) 0.97
CCc1oc2ccccc2c1C(=O)c1cc(Br)c(O)c(Br)c1 [Benzbromarone] (20 µM) 1.04
O=C1NCN(c2ccccc2)C12CCN(CCCC(c1ccc(F)cc1)c1ccc(F)cc1)CC2 [Fluspirilene] (20 µM) 1.02
C[C@H](CCC(=O)O)[C@H]1CC[C@H]2[C@@H]3C(=O)C[C@@H]4CC(=O)CC[C@]4(C)[C@H]3CC(=O)[C@]12C [Dehydrocholic acid] (20 µM) 0.982
CCn1cc(C(=O)O)c(=O)c2ccc(C)nc21 [Nalidixic acid sodium salt] (20 µM) 1.69
COc1cc(C(=O)NS(=O)(=O)c2ccccc2C)ccc1Cc1cn(C)c2ccc(NC(=O)OC3CCCC3)cc12 [Zafirlukast] (20 µM) 1.02
NCCc1ccc(O)c(O)c1 [Dopamine hydrochloride] (20 µM) 0.959
Cc1c(-c2ccccc2)oc2c(C(=O)OCCN3CCCCC3)cccc2c1=O [Flavoxate hydrochloride] (20 µM) 1.03
Oc1c(I)cc(Cl)c2cccnc12 [Clioquinol] (20 µM) 1.09
CN(C)C(=N)NC(=N)N [Metformin hydrochloride] (20 µM) 0.962
N=C(N=C(N)N)N1CCOCC1 [Moroxidine hydrochloride] (20 µM) 0.916
CCOCC(O)COc1ccc(NC(=O)CC[S+](C)C)cc1 (centres undefined) [Suplatast Tosylate] (20 µM) 0.989
C#CCN(C)CCCOc1ccc(Cl)cc1Cl [Clorgyline hydrochloride] (20 µM) 0.983
CC1(C)[C@H](C(=O)O)N2C(=O)C[C@H]2S1(=O)=O [Sulbactam] (20 µM) 0.985
CC(C)(C)C(=O)C(Oc1ccc(Cl)cc1)n1ccnc1 (centres undefined) [Climbazole] (20 µM) 0.968
CC1(C)O[C@@H]2[C@@H](CO[C@@]3(COS(N)(=O)=O)OC(C)(C)O[C@@H]23)O1 [Topiramate] (20 µM) 1.01
CN1CCC(OC(c2ccccc2)c2ccccc2)CC1 [Diphenylpyraline hydrochloride] (20 µM) 0.979
O=c1[nH]c(=O)n([C@H]2C[C@H](O)[C@@H](CO)O2)cc1/C=C/Br [Brivudine] (20 µM) 0.982
COC(=O)C1=C(C)NC(C)=C(C(=O)OCC(C)C)C1c1ccccc1[N+](=O)[O-] (centres undefined) [Nisoldipine] (20 µM) 0.981
CCOC(=O)C(C)(C)Oc1ccc(Cl)cc1 [Clofibrate] (20 µM) 0.919
CC(C)[C@H]1CC[C@H](C(=O)N[C@H](Cc2ccccc2)C(=O)O)CC1 [Nateglinide] (20 µM) 0.984
O=C1OC(c2ccc(O)cc2)(c2ccc(O)cc2)c2ccccc21 [Phenolphthalein] (20 µM) 0.965
COc1cc2c(cc1OC)C(=O)C(CC1CCN(Cc3ccccc3)CC1)C2 (centres undefined) [Donepezil hydrochloride] (20 µM) 0.981
CC1=C(CC(=O)O)c2cc(F)ccc2/C1=C\c1ccc([S+](C)[O-])cc1 (centres undefined) [Sulindac] (20 µM) 0.995
Cc1cn([C@H]2C=C[C@@H](CO)O2)c(=O)[nH]c1=O [Stavudine] (20 µM) 1.21
C[C@]12CCC(=O)C=C1CC[C@@H]1[C@@H]2C(=O)C[C@@]2(C)[C@H]1CC[C@]2(O)C(=O)CO [Cortisone] (20 µM) 0.994
C/C(O)=C(\C#N)C(=O)Nc1ccc(C(F)(F)F)cc1 [Teriflunomide] (20 µM) 1.09
C[N+](C)(C)CCCCCC[N+](C)(C)C [Hexamethonium dibromide dihydrate] (20 µM) 0.984
COC(=O)CCc1ccc(OCC(O)CNC(C)C)cc1 (centres undefined) [Esmolol hydrochloride] (20 µM) 1.09
O=C(O)Cc1ccccc1Oc1ccc(Cl)cc1Cl [Fenclofenac] (20 µM) 0.999

Fold change of Cadaverine concentration, active:
CCc1nc(N)nc(N)c1-c1ccc(Cl)cc1 [Pyrimethamine] (20 µM) 1.32
CCN1CCN(c2cc3c(cc2F)c(=O)c(C(=O)O)cn3C2CC2)CC1 [Enrofloxacin] (20 µM) 0.204
C=C1c2c(Cl)ccc(O)c2C(O)=C2C(=O)[C@]3(O)C(O)=C(C(N)=O)C(=O)[C@@H](N(C)C)[C@@H]3[C@@H](O)[C@H]12.O=C(O)c1cc(S(=O)(=O)O)ccc1O [Meclocycline sulfosalicylate] (20 µM) 0.447

Source: the supplement of paper PMC12494721
